In PubChem BioAssay (EPA / NIEHS):
Records with an inconclusive call do not appear. The source made the active and inactive calls. The calls were made as follows: active = hit-call score of the fitted dose curve at least 0.9, where 1 is the maximum; inconclusive = response in the unintended direction; inactive = score below 0.9.

Assay: CCTE_Harrill_HTTr_CellCount_MCF7: CCTE's Cell Proliferation Assessment for the High-Throughput Transcriptomics (HTTr) Platform, Harrill Lab (AID 2284012);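 also: cells exposed to compound for six hours; intended direction is loss of nuclei count meaning fewer cells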
How it was run: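 Chemicals in eight-point dilution series are added to MCF-7 cells for six hours, nuclei are stained with Hoechst and imaged, and per-well nuclei counts are fitted in both directions relative to DMSO controls.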

outcome, inactive:
CC(C)=CCCC(C)CCO (stereo not drawn)
COCCOc1cc2cc(C(=O)NC3CCN(C(C)C)CC3)n(CC(=O)Nc3ccc(Cl)cn3)c2cn1
COc1ccc(-n2nc(C(F)F)cc2-c2ccc(S(C)=O)cc2)cc1 (stereo not drawn)
O=C1CCC(N2C(=O)c3ccccc3C2=O)C(=O)N1 (stereo not drawn)
O=C(O)c1cccc(Oc2ccccc2)c1
CN(C)c1ccc(N=NS(=O)(=O)O)cc1
NC(=O)NO
CCN(C(=O)c1cc(C)cc(OC[C@H](C)Nc2ccncc2)c1)C(C)C
Nc1ccc(Nc2ccccc2)cc1
CCNc1ccccc1
CC1(C)C(=O)N(Br)C(=O)N1Br
COC(=O)c1ccccc1O
COCCOCCOCCOC
Nc1nc2ncc(CNc3ccc(C(=O)N[C@@H](CCC(=O)O)C(=O)O)cc3)nc2c(=O)[nH]1
COC(=O)CC(=O)OC
CC(C)(O)c1coc(S(=O)(=O)NC(=O)Nc2c3c(cc4c2CCC4)CCC3)c1
Clc1nc(Cl)c(Cl)c(Cl)c1Cl
C=CC(=C)CCC=C(C)C
Cc1ccc(O)cc1
CCOCCO
CC(=O)c1ccc2c(c1)[C@H](NC(=O)c1ccc(F)cc1)[C@@H](O)C(C)(C)O2
CCOCCOCCOCCO
C1=CCCC=CCCC=CCC1
CC(O)CN(CCN(CC(C)O)CC(C)O)CC(C)O (stereo not drawn)
COC(=O)c1c(Cl)c(Cl)c(C(=O)OC)c(Cl)c1Cl
CCCC(=O)OCC
CC(C)=CCC/C(C)=C\CO
O=C1OC(=O)C2C3C=CC(C3)C12 (stereo not drawn)
